In all, about 390,000 compounds went through this assay and about 17,000 (4.4%) were called active. About 8% were inconclusive and are not listed. Only a selection was taken, and actives are over-represented in it overall. Values without a mark were called inactive. Calls follow the shape of the dose curve; as a rule, active = well fitted inhibition curve with a large enough effect; inconclusive = small, poorly fitted or top-dose-only effect; inactive = no such curve, though single readings can be large or run the other way.
% is scaled to controls: 0 for no effect and ±100 for the full control effect; potency is read from the fitted curve at half-maximal effect.

Chain of Lysine-specific demethylase 4A (Homo sapiens) (O75164 whole entry, looked up, the tested form may be a part): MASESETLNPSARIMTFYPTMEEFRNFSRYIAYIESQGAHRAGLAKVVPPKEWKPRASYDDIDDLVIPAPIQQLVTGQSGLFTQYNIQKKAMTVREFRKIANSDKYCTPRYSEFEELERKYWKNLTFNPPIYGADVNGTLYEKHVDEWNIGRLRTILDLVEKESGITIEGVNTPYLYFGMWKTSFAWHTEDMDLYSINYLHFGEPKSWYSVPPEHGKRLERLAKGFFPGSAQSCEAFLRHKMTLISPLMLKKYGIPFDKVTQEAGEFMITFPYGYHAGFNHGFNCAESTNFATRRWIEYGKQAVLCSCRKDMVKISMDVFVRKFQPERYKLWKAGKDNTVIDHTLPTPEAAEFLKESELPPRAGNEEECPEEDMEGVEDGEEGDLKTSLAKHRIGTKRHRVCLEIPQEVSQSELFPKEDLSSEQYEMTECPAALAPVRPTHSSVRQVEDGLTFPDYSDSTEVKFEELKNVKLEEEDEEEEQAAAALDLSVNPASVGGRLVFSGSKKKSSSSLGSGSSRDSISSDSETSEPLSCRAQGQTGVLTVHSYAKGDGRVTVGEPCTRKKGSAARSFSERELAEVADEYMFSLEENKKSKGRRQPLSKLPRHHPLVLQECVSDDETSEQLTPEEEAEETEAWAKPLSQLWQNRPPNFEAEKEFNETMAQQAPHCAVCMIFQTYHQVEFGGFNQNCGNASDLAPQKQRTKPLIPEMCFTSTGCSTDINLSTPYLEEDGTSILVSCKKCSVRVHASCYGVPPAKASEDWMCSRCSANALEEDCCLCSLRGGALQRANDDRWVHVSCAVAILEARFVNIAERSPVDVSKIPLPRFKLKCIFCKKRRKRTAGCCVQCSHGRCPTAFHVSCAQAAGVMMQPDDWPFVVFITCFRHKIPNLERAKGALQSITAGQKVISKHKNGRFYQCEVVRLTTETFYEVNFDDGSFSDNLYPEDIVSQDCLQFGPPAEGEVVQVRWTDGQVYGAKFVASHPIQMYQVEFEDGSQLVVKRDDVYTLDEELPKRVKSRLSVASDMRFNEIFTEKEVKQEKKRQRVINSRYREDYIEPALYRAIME

The experiment addresses Lysine-specific demethylase 4A (Homo sapiens) (UniProt O75164). Kind of experiment: qHTS Assay for Inhibitors of JMJD2A-Tudor Domain. Also: nearly all actives have a fitted effect of over 50% in size. As to conditions: AlphaScreen JMJD2A-Tudor / H3K4me3 peptide binding; series mostly up to 114 µM; activity change, negative = inhibition: at the top concentration. Background: qHTS replaces the single test concentration by a dilution series.
As for `C=CCC(Nc1ccccc1)c1cccc(OC)c1OC` (stereo not drawn), the “activity change, negative = inhibition” value is 28.4%.

`CC(C)n1c(=S)[nH]c2cc(C(F)(F)F)ccc21`: the “activity change, negative = inhibition” value is -16.9%.

With `CC(=O)N1CCc2cc(S(=O)(=O)NC(Cc3ccccc3)C(=O)NCc3ccc(C)cc3)ccc21` (stereo not drawn), the “activity change, negative = inhibition” value is -24%.

Regarding `COc1ccc(S(=O)(=O)c2cn(C)c3cc(N4CCCCC4)c(F)cc3c2=O)cc1`, the “activity change, negative = inhibition” value was -13.2%.

For `O=C(COc1ccccc1Cl)N1CCCCCCC1`, the “activity change, negative = inhibition” value was -8.16%.

On to `Cc1ccc(-n2ncc3c(=O)n(Cc4cccc(C(F)(F)F)c4)cnc32)cc1C`, for which the Potency result is “inactive”.

As to `O=C(CCC(=O)NNc1nc2ccccc2c2nc(-c3ccccc3)nn12)NCCCN1CCCC1=O`, the “activity change, negative = inhibition” value was -12.6%.

In the case of `Cc1c(NC(=O)C(C)(C)C)cccc1-c1nc2ccccc2s1`, the “activity change, negative = inhibition” value was 7.62%.

For the molecule `CCOc1ccc(OCC)c(NC(=O)CN(C)S(=O)(=O)c2cccc3nsnc23)c1`, the Potency was 50.1 µM (active).

`COC(=O)c1ccc(NC(=O)C23CC4CC(C2)CC(n2cnc(Cl)n2)(C4)C3)cc1`: the Potency is 56.2 µM (active).

Consider `O=C(NCCNc1ccccc1[N+](=O)[O-])c1ccccc1F`, for which the “activity change, negative = inhibition” value is -9.86%.

`CSCc1nnc(NC(=O)c2ccc(S(=O)(=O)N3CCCCC3C)cc2)o1` (stereo not drawn): the Potency was 50.1 µM (active).

On to `CCc1cnc2c(c1SCC(=O)c1ccccc1)c(=O)n(C)c(=O)n2C`, for which the “activity change, negative = inhibition” value is -8.44%.

With `Cc1cc(C(=O)OCC(=O)Nc2nccs2)c2ccccc2n1`, the Potency was 20 µM (active).

Regarding `Cc1nn(C)c(C(=O)NNC(=S)NC2CCCCC2)c1Cl`, the “activity change, negative = inhibition” value is 1.49%.

Turning to `COc1ccc(Cc2nc3ccc(C(=O)NCc4ccccc4C)cc3o2)cc1`, the “activity change, negative = inhibition” value was -8.95%.

With `CCc1c(C)sc(NC(=O)c2ccc(Br)o2)c1C(=O)OC`, the “activity change, negative = inhibition” value was 71.5%.

For `CCOC(=O)c1ccc(NC(=O)CCn2cnnn2)cc1`, the “activity change, negative = inhibition” value was 2.61%.

For `CCc1cccc(NC(=O)CSc2nccn2C)c1`, the “activity change, negative = inhibition” value was -5.6%.

Consider `Cc1cccc(NC(=O)CSc2nnc(CNC(=O)c3cccc(C)c3)n2-c2ccccc2)c1`, for which the “activity change, negative = inhibition” value is -19.5%.

As to `CCOc1cc(C(=O)NCCc2csc3nc(-c4ccc(C)cc4)nn23)cc(OCC)c1OCC`, the “activity change, negative = inhibition” value is 3.3%.

As to `Cc1ccc(C)c(N2CCN(C(c3ccccc3)c3nnc(-c4ccccc4)o3)CC2)c1` (stereo not drawn), the “activity change, negative = inhibition” value is -24.7%.

Consider `CCOC(=O)C1CCN(Cc2ccc(-c3ccccc3)cc2)CC1`, for which the Potency is 17.8 µM (active).

For the molecule `O=C(C1CCN(C2CCN(Cc3cccc4c3OCO4)CC2)CC1)N1CCOCC1`, the “activity change, negative = inhibition” value is -4.11%.

Turning to `CCn1cc(C(=O)NCCc2ccccc2)c(=O)c2cc(S(=O)(=O)N3CCCCCC3)ccc21`, the “activity change, negative = inhibition” value was -20.7%.

Regarding `COc1ccnc(Oc2ccccc2)c1-c1ncn[nH]1`, the “activity change, negative = inhibition” value is -8.7%.

On to `O=C(NNc1ccccn1)c1ccc(Cl)nc1`, for which the Potency was 4.47 µM (active).

As to `CCOc1ccc(CNC(=O)c2ccc3nc(CC)c(CC)nc3c2)cc1OC`, the “activity change, negative = inhibition” value was -13.7%.

(Values after PubChem BioAssay AID504339 (National Center for Advancing Translational Sciences (NCATS), 2011).)
